Rows were chosen to be rich in hits. Some 19% of all compounds tested hit in one or more screens of this group.
Pf growth 96h – Primary qHTS for delayed death inhibitors of the malarial parasite plastid, 96 hour incubation; 320,000 tested, 6.9% active; P. falciparum luciferase reporter growth, 96 h; AID 504834, 2011; Potency, µM (top dose mostly 28.7 µM), without a hit: top-dose activity change, negative = inhibition, actives largely listed as inhibitors; note: potency is the fitted concentration of half-maximal effect; % is set by controls: 0 for no effect and ±100 for the full control effect
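Cell-based qHTS: luciferase-tagged P. falciparum in erythrocytes (2% hematocrit, 0.05% parasitemia final) incubated with compounds for 96 hours, 37 C, 5% CO2; luciferase detection reagent then added and luminescence measured.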
Pf growth 48h – Primary qHTS for delayed death inhibitors of the malarial parasite plastid, 48 hour incubation | P. falciparum luciferase growth in erythrocytes, 48 h | Potency, µM (doses to about 28.7 µM), for the others: at the highest dose activity change, negative = inhibition, usual class: inhibitors | 310,000 tested, 5.9% active; note: potency is the fitted concentration of half-maximal effect; % is set by controls: 0 for no effect and ±100 for the full control effect
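Luciferase-expressing parasites in RBCs, 2% Hct / 0.1% parasitemia final; RPMI 1640 + 0.5% Albumax; 37 C, 5% CO2, one generation; luminescence read-out, lower signal = inhibition.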
AMA1 RON2 block – qHTS for Inhibitors of AMA1-RON; Towards Development of Antimalarial Drug Lead: Primary Screen; AlphaScreen AMA1-biotinylated RON2 peptide binding; AID 720542, 2013; 360,000 tested, 0.2% active; Potency, µM (highest dose often 58.2 µM), for inactives: at the top dose activity change, negative = inhibition, most hits filed as inhibitors;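 note: potency is the fitted concentration of half-maximal effect; 0% = vehicle wells and -100% = peptide control; nearly all actives have a fitted effect of over 45% in size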
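AMA1 (3D7) with his tag at 25 nM final met compounds first, then biotinylated RON2 peptide at 25 nM; detection used donor plus acceptor beads, 10 µg/mL apiece, read by AlphaScreen after 30 min at room temperature.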
SARS PLP yeast – qHTS of Yeast-based Assay for SARS-CoV PLP; S. cerevisiae expressing SARS-CoV PLpro, growth rescue; Potency, µM (series often up to 32.9 µM), for inactives: at the top dose activity, positive = growth rescue, most hits filed as activators; 330,000 tested, 0.19% active; calls by dose curve; note: potency is the fitted concentration of half-maximal effect; 0% is about no effect; nearly all actives have a fitted effect of over 55% in size
Cycloheximide cs – Cycloheximide Counterscreen for Small Molecule Inhibitors of Shiga Toxin; cell reporter, cycloheximide protein synthesis inhibition counterscreen; max response, %; 300,000 tested, 12% active; AID 2314, 2010; in the data active = max response mostly above about 13%, no sharp cut-off; inactive = mostly below about 14%; note: read at 38.3 µM for the half of the compounds with a filed dose; 0% is about no effect
Shiga toxin inh – A qHTS for Small Molecule Inhibitors of Shiga Toxin; Vero cells, Shiga toxin protein synthesis inhibition reporter; 290,000 tested, 9.2% active; inhibition, % at 38.7 µM; AID 2315, 2010; in the data active = inhibition mostly above about 28%, no sharp cut-off; inactive = mostly below about 43%; note: 0% is about no effect
* = called active by the depositor; u = inconclusive; x = no result given; + = active, no number; ! = repeats disagree; [ ] = another dose, or the depositor's remark. Unless noted, calls come from the whole dose curve; as a rule, active = well fitted curve in the direction sought with a large enough effect; inconclusive = small, poorly fitted or top-dose-only effect, or another doubt; inactive = no such curve, though single readings can be large; an effect the other way counts as inactive or inconclusive.

SMILES	Pf growth 96h	Pf growth 48h	AMA1 RON2 block	SARS PLP yeast	Cycloheximide cs	Shiga toxin inh
O=C(N/N=C/c1ccc[nH]1)c1cccc(Br)c1	13%	2%	70%	-8%	31*	+
O=C1c2ccccc2C(=O)N1CCC(=O)N1CCCc2ccccc21	23%	3%	-1%	-7%	34*	65
O=C(NC(=S)NC1CCCC1)c1ccccc1	43%	22%	-9%	7%	43*	67*
CC(C)C(=O)N1CCN(c2ccc(NC(=O)c3cccs3)cc2Cl)CC1	-1%	u	-6%	0%	12	25*
CC(=O)Nc1ccc(S(=O)(=O)N(CC(=O)NCC2CCCO2)Cc2ccccc2Cl)cc1 (stereo unspecified)	x	x	8%	x	x	x
CCc1cc(C(=O)OC)c(NC(=O)CSc2nccn2C)s1	u	-17%	-13%	22%	0	-34
O=C(COc1ncnc2cc(Cl)ccc12)c1ccc2c(c1)OCCO2	133%	159%	17%	0%	29*	74*
CCOC(=O)c1sc2nc3n(c(=O)c2c1C)CCCCC3	-1%	67%	4%	4%	47*	103*
CN(C)c1ccc(C(=C2C=CC(=[N+](C)C)C=C2)c2ccccc2)cc1	3.8µM*	7.6µM*	x	x	8	-1
C#CCSc1nnc(-c2sc(-c3ccccc3)nc2C)n1C	u	-9%	-1%	1%	18*	18
COc1cc(-c2nc(-c3ccc(Br)o3)no2)cc(OC)c1OC	3%	x	-7%	5%	2	-1
O=C(Cc1cccs1)N=Nc1c(O)[nH]c2ccccc12	u	u	u	-2%	56*	85*
c1ccc(CSc2nnc(-c3cccs3)o2)cc1	u	114%	16%	-15%	46*	101*
CCc1nnc(NC(=O)CCC(=O)NCc2ccccc2Cl)s1	42%	23%	2%	-5%	-3	14
COc1cc(-n2c(=O)c3ccccc3n(Cc3ccccc3)c2=O)cc(OC)c1OC	49%	-7%	8%	3%	-2	21
Cc1[nH]c(=O)c(C(=O)/C=C/c2ccccc2F)c2c1CCCC2	5.2µM*	3.3µM*	-7%	2%	-3	-14
COc1ccc(C2CC(c3ccc(Cl)cc3)Nc3nc(NC(=O)c4ccco4)nn32)cc1 (stereo unspecified)	13%	9.3µM*	2%	-13%	-3	8
COc1cccc(OCc2nc(-c3cccc([N+](=O)[O-])c3)no2)c1	-4%	16%	u	-6%	25*	46
O=c1cnn(-c2ccccc2)c(-c2ccccc2)c1	-17%	39%	15%	-3%	23*	62*
O=C(NCc1ccncc1)C(=O)NCC(c1ccco1)N1CCN(c2ccccc2)CC1 (stereo unspecified)	-9%	-19%	-2%	0%	-4	20
CCCCCCSc1ccc([C@H]2N[C@@](Cc3ccccc3)(C(=O)OC)[C@H]3C(=O)N(CC)C(=O)[C@@H]23)cc1	0.47µM*	0.83µM*	0%	1%	x	x
COc1ccc(CCN2CC(O)=C(c3nc(C)cs3)C2=N)cc1OC	21%	-2%	23%	5%	-6	-11
O=C(Nc1ccc(Cl)cn1)c1cccc2ccccc12	5%	30%	-1%	-3%	18*	x
Cc1ccc(NC(=O)C2CCN(C(=O)N3CCOc4ccccc43)CC2)cc1	13µM*	u	3%	5%	2	2
COc1ccc(/C=N/NC(=O)c2cccc3ccccc23)c(OC)c1OC	x	x	20%	x	x	x
SMILES	Pf growth 96h	Pf growth 48h	AMA1 RON2 block	SARS PLP yeast	Cycloheximide cs	Shiga toxin inh
Cc1cnn(-c2cc(N/N=C/c3ccc(F)cc3)ncn2)c1	u	6%	-6%	0%	-5	-19
COC(=O)c1c(C(=O)OC)c(-c2ccc(OC)cc2)n2c1CS(=O)(=O)C2	u	u	-8%	-1%	-1	-20
COc1ccc2nc(NC(=O)c3c(C)noc3C)sc2c1	152%	184%	4%	0%	x	x
O=C(O)c1ccc(S(=O)(=O)c2ccc3c(c2)C(=O)N(NC(=O)c2cccnc2)C3=O)cc1	-11%	27%	0%	1%	24*	17
CS(=O)(=O)c1ccc(Nc2nc(C(N)Cc3ccc(Cl)cc3)cs2)cc1 (stereo unspecified)	x	x	48%	x	x	x
COc1ccccc1OCCNC(=O)c1ccccc1C	x	23%	-24%	-2%	3	15
CN(Cc1ccccc1)C(=O)c1oc(=O)c2ccccc2c1-c1ccccc1	-29%	-18%	-2%	-19%	-6	-2
CCCCCCSc1ccc([C@H]2N[C@@](Cc3ccccc3)(C(=O)OC)[C@H]3C(=O)N(C)C(=O)[C@@H]23)cc1	u	0.29µM*	-3%	-2%	x	x
O=C(NCc1ccccn1)Nc1cc(Cl)ccc1Cl	u	8%	45%	x	36	90*
COc1ccccc1-c1nn(-c2ccccc2)cc1C(=O)NCC(c1ccco1)N1CCCC1 (stereo unspecified)	15µM*	u	13%	3%	x	x
CC1(C)c2ccccc2N2CC(=O)N[C@@]21/C=C/C=C/c1ccccc1	-27%	u	9%	0%	1	-8
COc1ccc(S(=O)(=O)N(C)CC(=O)N2CCN(c3ccccc3)CC2)cc1	2%	-24%	-2%	5%	-2	1
COCCCn1c(SCC(=O)N2CCOCC2)nc2cc(Cl)ccc2c1=O	-4%	10µM*	5%	-2%	x	x
CCCCN(C(=O)c1cc2ccccc2o1)c1c(N)n(CCC)c(=O)[nH]c1=O	21%	15%	1%	15%	-3	-14
CCO[C@@H]1OC(C(=O)NCc2ccccc2)=C[C@H](c2csc3ccccc23)[C@H]1CCCO	10µM*	u	6%	0%	1	-1
CCCCCCN1C=CC(=C2C(=O)c3ccccc3C2=O)C=C1	137%	-17%	-6%	0%	37*	46*
CCc1nc2ccccc2c(C(=O)OCC(=O)NCCCN2CCCC2=O)c1C	x	-23%	-11%	-2%	-2	-16
COC(=O)C1=C(C)N(C)C(C)=C(C(=O)OC)C1c1ccsc1	13%	u	-4%	-7%	-3	-16
COCCNc1ncnc2c1ncn2[C@H]1CN(Cc2cc(OC)c(OC)c(OC)c2)C[C@@H](CO)O1	x	x	16%	x	x	x
CC(=O)NC1C(OCc2ccccc2)OC2COC(c3ccccc3)OC2C1OCC(=O)O (stereo unspecified)	-21%	36%	76%	0%	41*	33
C/C=C1\C(=O)CC2C3CCC4=CC(=O)CC[C@]4(C)C3CC[C@]12C (stereo partly specified)	x	x	x	x	-5	-6
COc1cc(/C=N/Nc2nc3ccccc3[nH]2)ccc1O	u	0.83µM*	14%	-10%	37*	33*
Cn1c(NN)nc2ccccc2c1=O	347%	8%	-1%	0%	36*	33*
O=C(Nc1cccc(Cl)c1)c1ccncc1	-14%	16%	11%	-4%	0	9

Assay outcomes: PubChem, National Center for Advancing Translational Sciences (NCATS)
